This passage reports log2 fold change results from the supplement of paper PMC10849652.

Targets with a hit are over-represented here; the source holds about 8,800 in all. About 0.5% of all pairs of compound and target were hits.

Sequence of UniProt Q9BTT4 (Q9BTT4 whole entry, looked up): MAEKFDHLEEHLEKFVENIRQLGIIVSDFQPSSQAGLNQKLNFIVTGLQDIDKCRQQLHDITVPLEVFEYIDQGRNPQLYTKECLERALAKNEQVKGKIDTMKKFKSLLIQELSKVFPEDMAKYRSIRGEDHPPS
Sequence of UniProt Q9NWR8 (Q9NWR8 whole entry, looked up): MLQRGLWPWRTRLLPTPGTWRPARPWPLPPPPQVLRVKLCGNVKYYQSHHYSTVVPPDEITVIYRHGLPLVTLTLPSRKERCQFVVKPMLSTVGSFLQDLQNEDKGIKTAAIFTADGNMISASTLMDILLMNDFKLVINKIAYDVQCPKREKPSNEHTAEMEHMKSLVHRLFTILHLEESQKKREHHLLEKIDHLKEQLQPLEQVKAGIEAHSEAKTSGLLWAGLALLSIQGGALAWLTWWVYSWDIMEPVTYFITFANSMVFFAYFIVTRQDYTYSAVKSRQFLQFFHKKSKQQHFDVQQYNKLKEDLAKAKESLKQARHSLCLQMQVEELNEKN
Sequence of UniProt O94822 (O94822 whole entry, looked up): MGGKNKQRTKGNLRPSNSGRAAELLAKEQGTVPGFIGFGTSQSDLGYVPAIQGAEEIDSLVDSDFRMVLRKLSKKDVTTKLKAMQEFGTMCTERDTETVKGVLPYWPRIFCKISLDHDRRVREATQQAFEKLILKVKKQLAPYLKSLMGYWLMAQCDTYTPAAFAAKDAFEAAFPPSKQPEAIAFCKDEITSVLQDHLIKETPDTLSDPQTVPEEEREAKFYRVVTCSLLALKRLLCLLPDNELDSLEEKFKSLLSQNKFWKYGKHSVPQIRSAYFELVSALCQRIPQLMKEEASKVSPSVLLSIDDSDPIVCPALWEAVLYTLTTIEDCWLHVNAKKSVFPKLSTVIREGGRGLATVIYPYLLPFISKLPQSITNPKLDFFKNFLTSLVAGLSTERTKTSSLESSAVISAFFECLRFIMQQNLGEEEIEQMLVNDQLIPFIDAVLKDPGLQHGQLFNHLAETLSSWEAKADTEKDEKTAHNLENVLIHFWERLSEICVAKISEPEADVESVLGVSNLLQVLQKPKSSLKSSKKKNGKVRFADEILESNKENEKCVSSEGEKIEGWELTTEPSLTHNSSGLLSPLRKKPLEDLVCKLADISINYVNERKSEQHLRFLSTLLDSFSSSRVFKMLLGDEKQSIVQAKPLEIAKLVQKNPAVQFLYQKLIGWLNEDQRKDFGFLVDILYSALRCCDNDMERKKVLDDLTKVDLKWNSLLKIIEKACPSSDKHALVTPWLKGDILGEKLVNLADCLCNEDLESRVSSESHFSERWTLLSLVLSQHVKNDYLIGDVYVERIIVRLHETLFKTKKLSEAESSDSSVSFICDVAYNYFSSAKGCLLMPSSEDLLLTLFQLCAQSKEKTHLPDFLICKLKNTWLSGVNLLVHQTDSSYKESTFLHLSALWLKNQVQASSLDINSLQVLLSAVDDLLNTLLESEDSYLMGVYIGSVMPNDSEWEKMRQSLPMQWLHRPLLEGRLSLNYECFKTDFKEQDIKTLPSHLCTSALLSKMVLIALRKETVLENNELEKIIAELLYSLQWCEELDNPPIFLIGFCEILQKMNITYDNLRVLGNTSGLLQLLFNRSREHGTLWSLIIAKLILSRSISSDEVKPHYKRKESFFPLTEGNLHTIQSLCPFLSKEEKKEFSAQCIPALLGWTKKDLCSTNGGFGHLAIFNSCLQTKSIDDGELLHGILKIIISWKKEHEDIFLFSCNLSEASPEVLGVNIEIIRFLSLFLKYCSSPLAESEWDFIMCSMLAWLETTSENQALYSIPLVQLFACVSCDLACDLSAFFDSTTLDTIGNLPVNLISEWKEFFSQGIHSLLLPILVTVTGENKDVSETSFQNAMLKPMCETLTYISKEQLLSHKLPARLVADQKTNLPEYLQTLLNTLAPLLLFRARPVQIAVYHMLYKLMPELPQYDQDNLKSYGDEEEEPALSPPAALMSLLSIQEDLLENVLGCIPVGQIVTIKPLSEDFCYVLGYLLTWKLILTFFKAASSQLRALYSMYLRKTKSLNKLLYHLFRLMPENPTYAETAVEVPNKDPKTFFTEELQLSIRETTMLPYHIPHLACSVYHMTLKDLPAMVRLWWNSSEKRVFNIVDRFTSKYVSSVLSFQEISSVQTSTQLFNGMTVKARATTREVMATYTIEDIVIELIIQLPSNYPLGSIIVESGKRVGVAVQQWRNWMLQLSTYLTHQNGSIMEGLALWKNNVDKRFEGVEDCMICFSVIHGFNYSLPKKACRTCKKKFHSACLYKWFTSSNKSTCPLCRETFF
Sequence of UniProt Q5SRI9 (Q5SRI9 whole entry, looked up): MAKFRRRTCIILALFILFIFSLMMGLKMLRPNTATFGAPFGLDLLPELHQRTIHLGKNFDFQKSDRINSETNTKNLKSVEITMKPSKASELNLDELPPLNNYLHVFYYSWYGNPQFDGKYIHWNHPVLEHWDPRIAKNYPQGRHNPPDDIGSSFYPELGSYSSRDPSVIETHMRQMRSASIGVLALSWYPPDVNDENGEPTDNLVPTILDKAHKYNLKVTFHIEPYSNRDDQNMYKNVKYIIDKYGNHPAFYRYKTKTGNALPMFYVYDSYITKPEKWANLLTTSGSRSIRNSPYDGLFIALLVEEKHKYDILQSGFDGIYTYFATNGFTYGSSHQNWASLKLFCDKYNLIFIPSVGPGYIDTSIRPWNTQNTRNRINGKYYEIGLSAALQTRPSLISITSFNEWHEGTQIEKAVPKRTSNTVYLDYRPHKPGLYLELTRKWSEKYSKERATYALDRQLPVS
Sequence of UniProt Q16644 (Q16644 whole entry, looked up): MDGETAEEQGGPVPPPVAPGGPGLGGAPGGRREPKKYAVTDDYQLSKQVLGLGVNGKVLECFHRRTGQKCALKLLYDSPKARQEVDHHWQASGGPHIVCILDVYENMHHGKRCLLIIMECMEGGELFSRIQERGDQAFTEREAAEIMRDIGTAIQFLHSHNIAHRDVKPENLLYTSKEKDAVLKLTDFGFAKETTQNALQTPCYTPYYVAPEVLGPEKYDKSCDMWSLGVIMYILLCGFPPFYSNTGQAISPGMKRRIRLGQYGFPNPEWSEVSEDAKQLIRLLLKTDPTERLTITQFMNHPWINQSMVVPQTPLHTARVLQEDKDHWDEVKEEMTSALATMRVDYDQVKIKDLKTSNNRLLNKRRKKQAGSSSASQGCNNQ
Sequence of UniProt Q9Y6R4 (Q9Y6R4 whole entry, looked up): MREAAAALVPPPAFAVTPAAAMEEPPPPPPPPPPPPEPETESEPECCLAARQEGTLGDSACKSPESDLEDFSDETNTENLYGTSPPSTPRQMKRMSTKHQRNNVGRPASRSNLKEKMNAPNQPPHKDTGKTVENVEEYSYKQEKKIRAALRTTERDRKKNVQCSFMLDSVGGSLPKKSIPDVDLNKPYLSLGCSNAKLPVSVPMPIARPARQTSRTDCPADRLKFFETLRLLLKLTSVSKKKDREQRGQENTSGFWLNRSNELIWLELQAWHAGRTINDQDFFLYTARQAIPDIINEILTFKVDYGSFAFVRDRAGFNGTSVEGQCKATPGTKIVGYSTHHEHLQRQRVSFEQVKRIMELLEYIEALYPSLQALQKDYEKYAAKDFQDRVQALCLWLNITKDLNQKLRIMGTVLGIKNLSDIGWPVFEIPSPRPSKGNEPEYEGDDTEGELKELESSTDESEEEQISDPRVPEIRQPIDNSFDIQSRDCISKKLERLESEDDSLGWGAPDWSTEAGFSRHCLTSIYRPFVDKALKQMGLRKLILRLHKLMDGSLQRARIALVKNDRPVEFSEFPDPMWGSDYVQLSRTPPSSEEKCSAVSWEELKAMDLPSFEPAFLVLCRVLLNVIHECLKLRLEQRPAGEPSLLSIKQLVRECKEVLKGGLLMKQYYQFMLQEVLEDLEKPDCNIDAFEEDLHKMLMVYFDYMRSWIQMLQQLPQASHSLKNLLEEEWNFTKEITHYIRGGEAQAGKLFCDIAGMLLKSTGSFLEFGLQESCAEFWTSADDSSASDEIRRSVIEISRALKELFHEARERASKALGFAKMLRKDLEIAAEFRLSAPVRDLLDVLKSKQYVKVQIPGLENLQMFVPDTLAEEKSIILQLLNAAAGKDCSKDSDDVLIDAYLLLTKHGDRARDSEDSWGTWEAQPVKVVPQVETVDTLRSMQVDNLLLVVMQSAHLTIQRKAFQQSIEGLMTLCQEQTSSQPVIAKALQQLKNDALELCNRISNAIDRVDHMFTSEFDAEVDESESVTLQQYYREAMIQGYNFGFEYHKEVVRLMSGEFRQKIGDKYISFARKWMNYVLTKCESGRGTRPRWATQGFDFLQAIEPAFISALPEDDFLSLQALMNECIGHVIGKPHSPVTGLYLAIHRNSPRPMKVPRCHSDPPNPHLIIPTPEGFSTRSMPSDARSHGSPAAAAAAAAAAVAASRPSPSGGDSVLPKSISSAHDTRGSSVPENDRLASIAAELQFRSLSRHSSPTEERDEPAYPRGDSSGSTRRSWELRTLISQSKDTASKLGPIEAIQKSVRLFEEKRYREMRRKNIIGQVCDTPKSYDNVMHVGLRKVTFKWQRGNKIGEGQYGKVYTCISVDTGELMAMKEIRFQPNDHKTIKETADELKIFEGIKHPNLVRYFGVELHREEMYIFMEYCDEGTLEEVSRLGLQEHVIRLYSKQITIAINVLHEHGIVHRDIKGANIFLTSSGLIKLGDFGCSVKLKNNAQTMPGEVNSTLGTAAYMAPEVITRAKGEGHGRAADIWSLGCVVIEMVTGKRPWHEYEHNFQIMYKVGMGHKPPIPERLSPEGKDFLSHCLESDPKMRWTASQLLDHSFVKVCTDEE
Sequence of UniProt Q8WXB1 (Q8WXB1 whole entry, looked up): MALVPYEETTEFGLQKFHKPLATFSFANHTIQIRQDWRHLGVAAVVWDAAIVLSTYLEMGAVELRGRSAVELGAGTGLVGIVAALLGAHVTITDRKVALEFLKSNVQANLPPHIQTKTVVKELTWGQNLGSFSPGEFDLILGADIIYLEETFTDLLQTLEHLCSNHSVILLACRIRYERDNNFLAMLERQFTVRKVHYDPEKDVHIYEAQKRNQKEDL
Sequence of UniProt O15243 (O15243 whole entry, looked up): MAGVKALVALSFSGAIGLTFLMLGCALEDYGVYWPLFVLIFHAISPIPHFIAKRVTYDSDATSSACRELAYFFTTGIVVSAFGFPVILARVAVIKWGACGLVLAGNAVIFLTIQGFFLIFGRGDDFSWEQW

Compound in the first experiment: C=CC(=O)N1CCC[C@@H](n2nc(-c3ccc(Oc4ccccc4)cc3)c3c(N)ncnc32)C1 [ibrutinib]
In words: log2 fold change, soluble protein after heating vs DMSO (PISA); higher = thermal stabilisation; K562 lysate, 10 uM; active = over 0.2 and 3.5 SD of the protein, either way, in both replicates (recomputed). The method in brief:
(§1)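 Quantification was by TMTpro 16plex LC-MS/MS with equalised channel sums, applied to the supernatant after 21,000xg for 90 min. Samples were crude K562 extract at 1 mg/mL protein in PBS pH 7.4 with 1 mM MgCl2, treated with 10 μM compound for 30 min, heated for 3 min across 48°C-58°C, pooled and brought to 0.5% NP-40 at 4°C. Values are log-two fold changes in thermal stability relative to solvent controls, from duplicates.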
As to MAP4K2 (UniProt Q12851), the log2 fold change is -0.036 (inactive).

Turning to LIMK1 (UniProt P53667), the log2 fold change was 0.546 (active).

With MCUB (UniProt Q9NWR8), the log2 fold change is 0.127 (inactive).

Take METTL21A (UniProt Q8WXB1): the log2 fold change was 0.006 (inactive).

Take MINDY1 isoform 3 (UniProt Q8N5J2): the log2 fold change is 0.199 (inactive).

Regarding MAP4 isoform 5 (UniProt P27816), the log2 fold change is 0.172 (inactive).

On to MAPKAPK3 (UniProt Q16644), for which the log2 fold change is 0.011 (inactive).

As for LPCAT1 (UniProt Q8NF37), the log2 fold change is 0.175 (inactive).

On to MANEA (UniProt Q5SRI9), for which the log2 fold change was 0 (inactive).

For MRPL30 isoform 2 (UniProt Q8TCC3), the log2 fold change is 0.01 (inactive).

For KRIT1 (UniProt O00522), the log2 fold change was 0.089 (inactive).

As for LTN1 isoform 3 (UniProt O94822), the log2 fold change is -0.036 (inactive).

Regarding MAPK8 isoform 3 (UniProt P45983), the log2 fold change was 0.038 (inactive).

For the target MED10 (UniProt Q9BTT4), the log2 fold change is -0.029 (inactive).

On to MAP3K4 (UniProt Q9Y6R4), for which the log2 fold change was 0.046 (inactive).

With MAP4K4 isoform 6 (UniProt O95819), the log2 fold change is 0.056 (inactive).

Compound in another experiment: CC(=O)c1cnc2ccc(-c3cc(Cl)c(O)c(Cl)c3)nc2c1N[C@H]1CC[C@H](CN(C)C)CC1
The experiment is described as above. In short, it runs like this: as §1
On to MCMBP isoform 2 (UniProt Q9BTE3), for which the log2 fold change was -0.055 (inactive).

Consider MAP4K5 (UniProt Q9Y4K4), for which the log2 fold change was 0.108 (inactive).

Turning to MACO1 (UniProt Q8N5G2), the log2 fold change was 0.043 (inactive).

Consider LEPROT (UniProt O15243), for which the log2 fold change was -0.273 (inactive).

Consider KLHL12 isoform 2 (UniProt Q53G59), for which the log2 fold change is 0.067 (inactive).

In the case of LSS (UniProt P48449), the log2 fold change is -0.018 (inactive).

In the case of KIF4B (UniProt Q2VIQ3), the log2 fold change is 0.005 (inactive).

On to MRPL27 (UniProt Q9P0M9), for which the log2 fold change is -0.057 (inactive).

Regarding MED25 isoform 3 (UniProt Q71SY5), the log2 fold change was 0.001 (inactive).

Consider MAP7D3 (UniProt Q8IWC1), for which the log2 fold change is 0.005 (inactive).

Consider MITD1 (UniProt Q8WV92), for which the log2 fold change was -0.067 (inactive).

Consider MED14 (UniProt O60244), for which the log2 fold change was -0.013 (inactive).

Regarding LIMK2 isoform 3 (UniProt P53671), the log2 fold change was 0.003 (inactive).

In the case of LAMP1 (UniProt P11279), the log2 fold change is -0.031 (inactive).

For MAPK3 (UniProt P27361), the log2 fold change is 0.017 (inactive).

In the case of MRPL35 (UniProt Q9NZE8), the log2 fold change is -0.014 (inactive).

MAN2B2 (UniProt Q9Y2E5): the log2 fold change is -0.026 (inactive).

On to MAST2 (UniProt Q6P0Q8), for which the log2 fold change was 0.054 (inactive).

Turning to MGST3 (UniProt O14880), the log2 fold change is -0.004 (inactive).

On to MAPK14 (UniProt Q16539), for which the log2 fold change is 0.238 (inactive).

On to LRRC7 (UniProt Q96NW7), for which the log2 fold change was 0.026 (inactive).

For the target MIF4GD isoform 3 (UniProt A9UHW6), the log2 fold change is -0.032 (inactive).

As for MME (UniProt P08473), the log2 fold change is -0.093 (inactive).

As to MAP4K2 (UniProt Q12851), the log2 fold change was 0.337 (inactive).

LIMK1 (UniProt P53667): the log2 fold change was -0.04 (inactive).

On to MCUB (UniProt Q9NWR8), for which the log2 fold change is 0.013 (inactive).

As for METTL21A (UniProt Q8WXB1), the log2 fold change was -0.106 (inactive).

As to MINDY1 isoform 3 (UniProt Q8N5J2), the log2 fold change was 0 (inactive).

In the case of MAP4 isoform 5 (UniProt P27816), the log2 fold change is 0.027 (inactive).

On to MAPKAPK3 (UniProt Q16644), for which the log2 fold change was 0.026 (inactive).

Turning to LPCAT1 (UniProt Q8NF37), the log2 fold change is -0.021 (inactive).

As to MANEA (UniProt Q5SRI9), the log2 fold change was 0.038 (inactive).

As to MRPL30 isoform 2 (UniProt Q8TCC3), the log2 fold change was 0.043 (inactive).

For KRIT1 (UniProt O00522), the log2 fold change was -0.047 (inactive).

Consider LTN1 isoform 3 (UniProt O94822), for which the log2 fold change is 0.018 (inactive).

For the target MAPK8 isoform 3 (UniProt P45983), the log2 fold change is 0.445 (active).

For MED10 (UniProt Q9BTT4), the log2 fold change was -0.087 (inactive).

Take MAP3K4 (UniProt Q9Y6R4): the log2 fold change was 0.19 (inactive).

For MAP4K4 isoform 6 (UniProt O95819), the log2 fold change is 0.001 (inactive).

Compound in a further experiment: CC(C)(C)Cn1c(N)nc2ccc(-c3[nH]c(C(C)(C)C)nc3-c3ccc(F)cc3)nc21 [ralimetinib]
The description is as above. In short, it runs like this:
as §1
As for MCMBP isoform 2 (UniProt Q9BTE3), the log2 fold change was -0.138 (inactive).

Regarding MAP4K5 (UniProt Q9Y4K4), the log2 fold change is 0.039 (inactive).

For MACO1 (UniProt Q8N5G2), the log2 fold change was -0.003 (inactive).

For the target LEPROT (UniProt O15243), the log2 fold change was -0.034 (inactive).

On to KLHL12 isoform 2 (UniProt Q53G59), for which the log2 fold change is 0.123 (inactive).

LSS (UniProt P48449): the log2 fold change was 0.14 (inactive).

Turning to KIF4B (UniProt Q2VIQ3), the log2 fold change is 0.004 (inactive).

On to MRPL27 (UniProt Q9P0M9), for which the log2 fold change was 0.023 (inactive).

In the case of MED25 isoform 3 (UniProt Q71SY5), the log2 fold change was -0.071 (inactive).

MAP7D3 (UniProt Q8IWC1): the log2 fold change is 0.023 (inactive).

Regarding MITD1 (UniProt Q8WV92), the log2 fold change was -0.039 (inactive).

Take MED14 (UniProt O60244): the log2 fold change was 0.017 (inactive).

Consider LIMK2 isoform 3 (UniProt P53671), for which the log2 fold change was 0 (inactive).

For the target LAMP1 (UniProt P11279), the log2 fold change is -0.003 (inactive).

With MAPK3 (UniProt P27361), the log2 fold change is -0.02 (inactive).

For the target MRPL35 (UniProt Q9NZE8), the log2 fold change is 0.041 (inactive).

For the target MAN2B2 (UniProt Q9Y2E5), the log2 fold change is 0.008 (inactive).

Regarding MAST2 (UniProt Q6P0Q8), the log2 fold change is 0.033 (inactive).

Turning to MGST3 (UniProt O14880), the log2 fold change was 0.041 (inactive).

For MAPK14 (UniProt Q16539), the log2 fold change is 1.16 (active).

In the case of LRRC7 (UniProt Q96NW7), the log2 fold change is -0.115 (inactive).

As to MIF4GD isoform 3 (UniProt A9UHW6), the log2 fold change was -0.04 (inactive).

Turning to MME (UniProt P08473), the log2 fold change is -0.117 (inactive).

MAP4K2 (UniProt Q12851): the log2 fold change is -0.029 (inactive).

In the case of LIMK1 (UniProt P53667), the log2 fold change was -0.125 (inactive).

Turning to MCUB (UniProt Q9NWR8), the log2 fold change was 0.054 (inactive).

METTL21A (UniProt Q8WXB1): the log2 fold change is 0.021 (inactive).

As to MINDY1 isoform 3 (UniProt Q8N5J2), the log2 fold change is 0.001 (inactive).

As to MAP4 isoform 5 (UniProt P27816), the log2 fold change is -0.1 (inactive).

MAPKAPK3 (UniProt Q16644): the log2 fold change is 0.006 (inactive).

For LPCAT1 (UniProt Q8NF37), the log2 fold change was 0 (inactive).

Consider MANEA (UniProt Q5SRI9), for which the log2 fold change is 0.024 (inactive).

Turning to MRPL30 isoform 2 (UniProt Q8TCC3), the log2 fold change was 0.04 (inactive).

With KRIT1 (UniProt O00522), the log2 fold change was 0.001 (inactive).

As for LTN1 isoform 3 (UniProt O94822), the log2 fold change is 0.016 (inactive).

MAPK8 isoform 3 (UniProt P45983): the log2 fold change is 0.294 (inactive).

MED10 (UniProt Q9BTT4): the log2 fold change is -0.015 (inactive).

Take MAP3K4 (UniProt Q9Y6R4): the log2 fold change was 0 (inactive).

On to MAP4K4 isoform 6 (UniProt O95819), for which the log2 fold change is -0.19 (inactive).
